The test concerns the target Fibroblast growth factor receptor 1 (Homo sapiens) (UniProt P11362). The conditions noted are these: at 1 µM.
Fibroblast growth factor receptor 1 (Homo sapiens), sequence (P11362 22-822 limits assumed): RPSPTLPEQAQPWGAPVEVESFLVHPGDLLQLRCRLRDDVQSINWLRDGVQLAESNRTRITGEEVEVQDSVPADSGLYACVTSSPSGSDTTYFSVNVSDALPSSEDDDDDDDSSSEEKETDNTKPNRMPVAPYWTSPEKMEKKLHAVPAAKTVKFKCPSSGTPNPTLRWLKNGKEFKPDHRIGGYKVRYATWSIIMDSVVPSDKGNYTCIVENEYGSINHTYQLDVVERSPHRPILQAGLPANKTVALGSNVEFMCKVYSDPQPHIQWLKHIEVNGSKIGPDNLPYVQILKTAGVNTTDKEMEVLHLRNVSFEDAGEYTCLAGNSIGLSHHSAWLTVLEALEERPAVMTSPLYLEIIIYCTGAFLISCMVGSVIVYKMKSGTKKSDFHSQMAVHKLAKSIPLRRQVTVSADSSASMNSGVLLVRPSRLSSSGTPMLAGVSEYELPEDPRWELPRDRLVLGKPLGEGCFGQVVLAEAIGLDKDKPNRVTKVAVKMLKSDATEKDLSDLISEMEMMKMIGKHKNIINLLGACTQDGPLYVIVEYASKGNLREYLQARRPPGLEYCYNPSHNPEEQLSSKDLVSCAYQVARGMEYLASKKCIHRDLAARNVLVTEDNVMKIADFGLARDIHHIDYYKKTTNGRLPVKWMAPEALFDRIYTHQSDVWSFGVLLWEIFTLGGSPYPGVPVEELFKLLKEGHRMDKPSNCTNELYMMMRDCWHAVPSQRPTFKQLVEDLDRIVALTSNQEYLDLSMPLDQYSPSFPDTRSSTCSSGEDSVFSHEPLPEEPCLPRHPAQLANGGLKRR
For `CCCN(CCS(C)(=O)=O)Cc1ccc(-c2ccc3ncnc(Nc4ccc(OCc5cccc(F)c5)c(Cl)c4)c3c2)o1`, the inhibition was 2.95%.

As to `Cc1ccc2c(-c3ccnc(Nc4ccccc4)n3)c(-c3ccc(F)cc3)nn2n1`, the inhibition turned out to be 10.9%. With `Fc1ccc(-c2cc(-c3c[nH]nc3-c3ccccn3)ccn2)cc1`, the inhibition amounted to 6.81%.

Take `FC(F)(F)c1cccc(-c2nn3ncccc3c2-c2ccnc(Nc3ccc4c(c3)OCCO4)n2)c1`: the inhibition amounted to 5.15%. For `N#Cc1c(NC(=O)CN2CCOCC2)sc2c1CCCC2`, the inhibition came out at 3.5%. For `c1ccc(COc2ccc(Nc3ncnc4ccc(-c5ccco5)cc34)cc2)cc1` the value was -7.82%. As for `Fc1ccc(-c2nn3ccccc3c2-c2ccncc2)cc1`, the inhibition was found to be 0.56%. `Cc1cccc(Nc2ncc(-c3ccccc3)o2)c1`: the inhibition is 3.22%. For `COc1cc2c(cc1Nc1nc(Nc3ccsc3C(N)=O)c3cc[nH]c3n1)N(C(=O)CN(C)C)CCC2(C)C`, the inhibition stood at 4.2%.

Consider `c1cc(-c2cnn3nc(N4CCOCC4)ccc23)nc(NC2CC2)n1`, for which the inhibition was 9.37%. With `CC(=O)NCc1cccc(C#Cc2cncnc2Nc2ccc(OCc3cccc(F)c3)c(Cl)c2)c1`, the inhibition was -0.46%. With `CC(=O)Nc1cccc(C#Cc2cncnc2Nc2ccc(OCc3cccc(F)c3)c(Cl)c2)c1`, the inhibition came to 8.04%. With `Nc1nc(-c2cccc(Cl)c2)c(-c2ccc3ncccc3n2)s1`, the inhibition was 7.27%.

For the compound `COc1ccc(-c2oc3ncnc(N)c3c2-c2ccc(NC(=O)Nc3cc(C(F)(F)F)ccc3F)cc2)cc1`, the inhibition worked out at 66%. Turning to `CC(C)(CO)CNC(=O)c1ccc2c(c1)/C(=N/Nc1ccc(S(N)(=O)=O)cc1)C(=O)N2`, the inhibition turned out to be 1.07%. Turning to `CCNC(=O)O[C@H]1CN[C@H](C#Cc2cc3ncnc(Nc4ccc(OCc5cccc(F)c5)c(Cl)c4)c3s2)C1`, the inhibition is 4.51%.

The inhibition is the relative decrease from the control value, in per cent.

For the origin of these results see ChEMBL document CHEMBL1961873, “Compounds: GSK PKIS; Assays: Nanosyn kinase panel” (2012).
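Further: values are the mean percent inhibition of FGFR1 across replicate measurements.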
